Reference: the supplement of paper PMC6555819

How the values were obtained:
Test in all cases: PBM binding z-score (relative to random genomic background probes); higher = stronger binding; sequences stand for … in GC…GCGATTGACAGCGTAGAATGAAGG
[1] = tested on: FXR:RXRa (NR concentration 270 nM, RXRa partner concentration 90 nM)
How it was run: (§1)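 Probes were double-stranded and carried 34-nt variable regions with direct-repeat seeds, single-nucleotide variants, half-site ablations and random human genomic background sequences, printed on custom Agilent 4×180K protein-binding microarrays. Arrays were incubated 1 h with ligand-free nuclear receptor dimers in PBS pH 7.4, 2% milk, 0.02% Triton X-100, 1 mM DTT, 0.2 mg/mL BSA and 0.4 mg/ml salmon testes DNA. Antibodies against each partner (one per run) detected binding, and scanned fluorescence was regression-normalized. Binding z-scores use the random background probes as reference.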

[2] = tested on: LXRa:RXRa (NR concentration 270 nM, RXRa partner concentration 90 nM)
How it was run: as §1

[3] = tested on: LXRa homodimer (NR concentration 270 nM)
How it was run: as §1

[4] = tested on: LXRb:RXRa (NR concentration 270 nM, RXRa partner concentration 90 nM)
How it was run: as §1

[5] = tested on: LXRb homodimer (NR concentration 270 nM)
How it was run: as §1

[6] = tested on: PPARa:RXRa (NR concentration 270 nM, RXRa partner concentration 90 nM)
How it was run: as §1

[7] = tested on: PPARg:RXRa (NR concentration 180 nM, RXRa partner concentration 90 nM)
How it was run: as §1

[8] = tested on: PPARg:RXRa 270nM:90nM, anti-RXR (NR concentration 270 nM, RXRa partner concentration 90 nM)
How it was run: as §1

[9] = tested on: PPARg:RXRa 30nM:10nM, anti-RXR (NR concentration 30 nM, RXRa partner concentration 10 nM)
How it was run: as §1

[10] = tested on: PPARg:RXRa 90nM:30nM, anti-RXR (NR concentration 90 nM, RXRa partner concentration 30 nM)
How it was run: as §1

| Sequence | PBM binding z-score [1] | PBM binding z-score [2] | PBM binding z-score [3] | PBM binding z-score [4] | PBM binding z-score [5] | PBM binding z-score [6] | PBM binding z-score [7] | PBM binding z-score [8] | PBM binding z-score [9] | PBM binding z-score [10] |
| --- | --- | --- | --- | --- | --- | --- | --- | --- | --- | --- |
| TATACATGGTCAAAGGCCAGAGTACGAATGTCGA | 0.397 | 0.672 | 0.238 | 0.37 | 0.623 | 1.64 | 3.14 | 4.34 | 2.32 | 4.31 |
| CATTACGGGTCACGAGGTTATAGCACGACGAGCG | 7.14 | 6.04 | 2.06 | 4.56 | 1 | 6.33 | 8.49 | 7.3 | 4.45 | 6.59 |
| TCTGCTTGGTCAGTTGGTCAGCTAACGAGCTGCC | -0.433 | -0.4 | -1.02 | -0.763 | -0.0318 | -0.161 | -1.11 | 0.771 | 1.04 | 0.933 |
| CTCGAAAGGTCGATTGAGGTGAGTATACGGATAA | 4.35 | 3.38 | -0.0633 | 2.93 | 0.38 | 4.12 | 1.66 | 2.47 | 0.642 | 1.43 |
| TCTAGTTGGTCAAAGGTTACACACTCGAAATGCG | 2.63 | 3.13 | 1.38 | 3.04 | 0.929 | 5.08 | 9.84 | 8.86 | 8.99 | 9.47 |
| GCTAGTTGGTCAGTAAAAGGTCACAAACCGGTCG | 3.06 | 3.78 | 3.4 | 3.99 | 0.763 | 4.53 | 2.59 | 4.01 | 2.23 | 3.46 |
| AATACAGGGTCATCGTAGGCCAGCGTACGCACAG | 7.47 | 6.19 | 2.61 | 4.66 | 1.23 | 6.28 | 6.7 | 5.95 | 2.73 | 4.61 |
| TTACCAGGGTGAGCTGAGGTCGTTGATCCAACTC | 1.3 | 1.44 | -0.264 | 0.797 | -1.42 | 1.87 | 0.186 | 1.08 | -0.0751 | 0.766 |
| TCTAGCAGGCCGGAGGGTCACTCAAGAGGTACGG | 0.786 | 0.705 | -0.517 | 0.729 | -1.11 | 1.69 | 0.508 | 1.34 | 1.19 | 1.2 |
| GCTAGGTGGTCAGTAAAAGGTCACACACCGGTCG | 3.63 | 4.57 | 4.44 | 4.2 | 0.699 | 4.56 | 2.78 | 4.14 | 1.72 | 3.51 |
| AATACAGGATCATCGTAGGCCAGAGTACGCACAG | -0.0228 | 0.0727 | 0.0212 | 0.0447 | 0.414 | -0.0183 | 0.976 | 0.159 | 0.238 | 0.209 |
| TCATATAGGTAATACAAGTGAAAGTCGGCATCTA | 1.52 | 1.28 | 0.46 | 1.17 | 0.185 | 1.59 | 1.39 | 2.52 | 4.29 | 3.28 |
| TCATATAGGTAATACACGTGAAAGTCGGCATCTA | 1.26 | 0.929 | 0.413 | 1.06 | 0.455 | 1.13 | 1.1 | 2.03 | 3.93 | 2.92 |
| CAAACTAGGTCACAGAGGTGAAAGTCCGTGCGTA | 5.7 | 4.38 | 0.932 | 3.33 | 0.56 | 5.82 | 9.16 | 7.57 | 5.73 | 7.6 |
| GCTTACGGGTCAAAGGTTATAGCGTGAATAGAAT | 7.45 | 5.66 | 0.631 | 5.61 | 0.387 | 6.97 | 11 | 9.25 | 9.52 | 9.99 |
| CCTCGGCGGACAACAGGAGGTCAGAGCTGCCAGA | 0.527 | 1.43 | 1.67 | 1.06 | -1.27 | 1.68 | -0.102 | 0.0174 | -0.988 | -0.415 |
| CCTTACGGGTCACTCCAGGTTATAACATCGGAGT | 4.88 | 7.46 | 2.11 | 5.8 | 0.0817 | 4.74 | 3.9 | 3.91 | 1.29 | 2.8 |
| CTACCAAGGTGAACGAGGTCGTTGATTACTATTC | 1.79 | 1.81 | 0.142 | 2.09 | -0.207 | 2.82 | 1.45 | 1.48 | 0.4 | 0.896 |
| CCAGACCGGTGAAAGGTAACTCAGTCTGGTACGC | -0.0585 | 0.0819 | -0.526 | 0.182 | -0.601 | 2.13 | 2.61 | 4.02 | 1.71 | 3.56 |
| ATATGTAGGTTAGCAGGGGTCATTCAGACTAGGC | 5.14 | 5.99 | 4.53 | 5.37 | 1.78 | 5.56 | 6.6 | 5.97 | 3.32 | 5.33 |
| GCTTACGGGTCAAAGGCTATAGCATGAATAGAAT | 5.51 | 3.89 | 0.00427 | 3.82 | 0.0561 | 6.01 | 7.81 | 6.86 | 5.03 | 6.55 |
| TCATATAGGGAAACAGGTGAAAGTCCGTAAGTTA | 1.01 | 1.04 | 0.121 | 1.11 | -0.148 | 1.74 | 1.69 | 3.03 | 4.32 | 3.7 |
| CAGCCTAGGTCAGGGACAGTATAGGAGGAACGTT | 1.72 | 1.1 | -0.189 | 0.879 | -0.664 | 2.34 | 1.26 | 1.07 | 0.251 | 0.563 |
| GCTATTAGTTGAAAGGGCAACCGCATGATTCTCG | 0.581 | 0.701 | 0.377 | 0.909 | -0.00487 | 2.31 | 2.89 | 4.29 | 2.56 | 4.39 |
